Measured values from a collection of fitness landscapes (doi:10.1016/j.celrep.2020.107928).
Whole data set: some 81,000 sequences, median “one-hybrid fitness for binding parS DNA” near -0.17, cut for the highest 2% near 0.51. What follows is part of a selection rich in the highest values, with near analogues and random picks from the rest.

B1: Caulobacter ParB omega fusion; a variant is named by its letters at X, in order, B8GW30 (parent)
chain: MESVVVGEPGMSEGRRGLGRGLSALLGEVDAAPAQAPGEQLGGSREAPIEILQRNPDQPRRTFREEDLEDLSNSIREKGVLQPILVRPSPDTAGEYQIVAGERAWRAAQRAGLKTVPIMVRELDDLAVLEIGIIENVQRADLNVLEEALSYKVLMEKFERTQENIAQTIGKSXSHVANXMRLLXLPDEVQSYLVSGELTAXHARAIAAAADPVALAKQIIEGGLSVRETEALARKAPNLSAGKSKGGRPPRVKDTDTQALESDLSSVLGLDVSIDHRGSTGTLTITYATLEQLDDLCNRLTRGI

Variants of: B1
Assay: one-hybrid fitness for binding parS DNA (scaled: cognate 1, non-cognate 0); higher = stronger binding
Details: with parS DNA site
In short: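 Bacterial one-hybrid selection in E. coli USO rpoZ- hisB- pyrF- with a HIS3 reporter carrying the site 19 bp from the promoter, screening Caulobacter ParB libraries with four specificity codons randomised (NNS). Cells grew 48 hours at 37°C on M9-minus-histidine plus 0.1 mM IPTG and 5 mM 3-AT. Plasmids before and after selection were Illumina-sequenced, three replicate libraries pooled, and variants under 10 reads dropped. Fitness is the log change in variant-to-wild-type read ratio, rescaled to cognate 1, non-cognate 0.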

one-hybrid fitness for binding parS DNA, 0.824:
RFMC

one-hybrid fitness for binding parS DNA, 0.563:
RADA

one-hybrid fitness for binding parS DNA, 0.287:
REYS

one-hybrid fitness for binding parS DNA, 0.97:
RYGG

one-hybrid fitness for binding parS DNA, 0.956:
RAMC

one-hybrid fitness for binding parS DNA, 0.466:
RYNY

one-hybrid fitness for binding parS DNA, 0.974:
RYCG

one-hybrid fitness for binding parS DNA, 1.02:
RMTG

one-hybrid fitness for binding parS DNA, 0.202:
RNVH

one-hybrid fitness for binding parS DNA, 0.383:
RYYN

one-hybrid fitness for binding parS DNA, 0.816:
RQFC

one-hybrid fitness for binding parS DNA, 0.602:
RAYA

one-hybrid fitness for binding parS DNA, 0.512:
RWDT

one-hybrid fitness for binding parS DNA, 0.819:
RNKT

one-hybrid fitness for binding parS DNA, 0.43:
RWVT

one-hybrid fitness for binding parS DNA, 0.933:
RHAS

one-hybrid fitness for binding parS DNA, 0.595:
RANA

one-hybrid fitness for binding parS DNA, 0.665:
RWST

one-hybrid fitness for binding parS DNA, 0.66:
REKS

one-hybrid fitness for binding parS DNA, ≤ 0.2:
DQEG
NHEC
QCPT
IMKR
GAMN
LESA
LGIT
SQRC
GQLN
NPSA
GPFR
DFTG
RHTK
RKTK
RMTK
RHTD
RKTR
NFTG
ARLR
MAAN
VTYC
VAAS
WVLT
IAPF
QMYC
YLQA
IPAC
RTTR
RSTP
VSEV
PLGR
SLYF
HVAN
SESV
KMES
AYKT
HFLP
IRCS
RNVN
RNKR
NALR
TTTT
IISE
HKNW
PIET
ILAD
RHFH
RHFD
RHAP
LHQT
RQAQ
LNHR
ERQR
SWSW
TRLI
CQYS
LSGY
HRTK
RDMC
RRMH
RPMC
RRMD
IMTG
GAKE
CNSF
GRPA
CRST
IKCT
RAMR
RKMP
RMMP
RAMQ
RKMH
RFMD
TLMF
GTMC
LVSA
ITSK
DYWG
THDS
RKMK
YPLS
RSMD
RHMP
RSMP
RTMP
AGSI
PTDS
FNHS
TAPE
GYWS
EPIG
PHQC
MHER
KLAC
REYG
RERH
REVG
REVS
REKN
QTIM
KYAR
EYFS
PLFV
VHQV
TPHK
RYHK
RYNK
RYCD
RYHQ
RYYH
IKAI
HHKY
RSDE
FGTM
PPRW
KGNG
QLTS
DASE
GWLC
EELW
SCTR
IRQT
VEHR
RYSD
RYGR
RYSP
RYWK
RYWQ
AIYV
RKII
QIVC
KAHG
VQHT
HLQY
RYRH
RYDH
RYRP
RYDP
SLFE
WPSR
QMHP
VYQY
SHPH
RWNQ
RWAR
PRFH
HAWM
IKVG
EEHS
NPMG
CKHA
GRFC
PTDC
AWVV
DFLV
TRVH
KVCE
NTDV
SNDS
RWCF
RWCY
PDGT
PKSV
QRHM
THKG
MWHG
YDRG
TVTH
GSYT
MYQT
GLVV
RWQD
RWSD
RWKQ
THYN
TFIW
SPRC
DYFS
HAPN
RKAW
FTYI
RVVV
SIHC
LMAG
QCAE
RLAR
RLFP
FKTR
LCPN
GYEP
DACA
NANA
FRDR
TQKT
WTHY
REHK
GALF
VMFV
LLFI
NAQA
NARA
DARA
PICM
LVHY
WEWS
SNSE
RTDH
RTND

one-hybrid fitness for binding parS DNA, 0.977:
RFTG

one-hybrid fitness for binding parS DNA, 0.229:
RLMP

one-hybrid fitness for binding parS DNA, 0.462:
RYLY

one-hybrid fitness for binding parS DNA, 0.461:
RSTN
RAIA

one-hybrid fitness for binding parS DNA, 0.533:
REKG

one-hybrid fitness for binding parS DNA, 0.965:
RHFS

one-hybrid fitness for binding parS DNA, 0.39:
RIMN

one-hybrid fitness for binding parS DNA, 0.548:
RWGT
RAQA

one-hybrid fitness for binding parS DNA, 0.947:
RQAC

one-hybrid fitness for binding parS DNA, 0.618:
RWQT

one-hybrid fitness for binding parS DNA, 0.92:
RYRG

one-hybrid fitness for binding parS DNA, 0.995:
RLAC

one-hybrid fitness for binding parS DNA, 0.258:
RLFH

one-hybrid fitness for binding parS DNA, 0.398:
RQFY

one-hybrid fitness for binding parS DNA, 0.435:
RMMN

one-hybrid fitness for binding parS DNA, 0.437:
RWET

one-hybrid fitness for binding parS DNA, 0.477:
RTTY

one-hybrid fitness for binding parS DNA, 0.371:
RHAN

one-hybrid fitness for binding parS DNA, 0.658:
RARA

one-hybrid fitness for binding parS DNA, 0.284:
RWPT

one-hybrid fitness for binding parS DNA, 0.874:
RTNS

one-hybrid fitness for binding parS DNA, 0.514:
RNVT

one-hybrid fitness for binding parS DNA, 0.387:
RWIT

one-hybrid fitness for binding parS DNA, 0.507:
RWWT

one-hybrid fitness for binding parS DNA, 0.596:
RWYT

one-hybrid fitness for binding parS DNA, 0.207:
RYQF

one-hybrid fitness for binding parS DNA, 0.976:
RCMC

one-hybrid fitness for binding parS DNA, 0.234:
RIMD

one-hybrid fitness for binding parS DNA, 0.609:
RACA

one-hybrid fitness for binding parS DNA, 0.233:
GPYH

one-hybrid fitness for binding parS DNA, 0.529:
RERS

one-hybrid fitness for binding parS DNA, 0.722:
RWRT

one-hybrid fitness for binding parS DNA, 0.433:
RTMN

one-hybrid fitness for binding parS DNA, 0.975:
RYNG

one-hybrid fitness for binding parS DNA, 0.89:
RYWG

one-hybrid fitness for binding parS DNA, 0.231:
RAPA

one-hybrid fitness for binding parS DNA, 0.682:
RWNT

one-hybrid fitness for binding parS DNA, 0.389:
RHMN

one-hybrid fitness for binding parS DNA, 0.913:
RYDG

one-hybrid fitness for binding parS DNA, 0.497:
RWFT

one-hybrid fitness for binding parS DNA, 0.905:
RKTG

one-hybrid fitness for binding parS DNA, 0.948:
RLFC

one-hybrid fitness for binding parS DNA, 0.986:
RIMC
RYLG

one-hybrid fitness for binding parS DNA, 0.611:
RWCT

one-hybrid fitness for binding parS DNA, 1:
RTTG
RSTG
RYHG

one-hybrid fitness for binding parS DNA, 0.556:
RWLT

one-hybrid fitness for binding parS DNA, 0.242:
RNKF
RFMN

one-hybrid fitness for binding parS DNA, 0.967:
RHTG

one-hybrid fitness for binding parS DNA, 0.291:
RLMH

one-hybrid fitness for binding parS DNA, 0.811:
RWKT

one-hybrid fitness for binding parS DNA, 0.982:
RTMC

one-hybrid fitness for binding parS DNA, 0.342:
RLAM

one-hybrid fitness for binding parS DNA, 0.897:
RKMC

one-hybrid fitness for binding parS DNA, 0.908:
RHMC

one-hybrid fitness for binding parS DNA, 0.971:
RYQG

one-hybrid fitness for binding parS DNA, 0.31:
RYQM

one-hybrid fitness for binding parS DNA, 0.928:
RSMC

one-hybrid fitness for binding parS DNA, 0.382:
RYCN

one-hybrid fitness for binding parS DNA, 0.997:
RYYG

one-hybrid fitness for binding parS DNA, 0.655:
RWHT

one-hybrid fitness for binding parS DNA, 0.318:
RWSN

one-hybrid fitness for binding parS DNA, 0.614:
RWAT

one-hybrid fitness for binding parS DNA, 0.218:
RMTH

one-hybrid fitness for binding parS DNA, 0.984:
RYSG

one-hybrid fitness for binding parS DNA, 0.264:
RWQN

one-hybrid fitness for binding parS DNA, 0.279:
RQFM

one-hybrid fitness for binding parS DNA, 0.989:
RTDS

one-hybrid fitness for binding parS DNA, 0.205:
RYGF

one-hybrid fitness for binding parS DNA, 0.25:
RQAF

one-hybrid fitness for binding parS DNA, 0.324:
RYLM

one-hybrid fitness for binding parS DNA, 0.625:
RRMC

one-hybrid fitness for binding parS DNA, 0.424:
RTNN

one-hybrid fitness for binding parS DNA, 0.404:
RTDN

one-hybrid fitness for binding parS DNA, 0.992:
RLMC
RMMC

one-hybrid fitness for binding parS DNA, 0.339:
RWNY
